From PubChem BioAssay
Shown are actives, neighbours in structure and some others; about 19% of the full set was active somewhere.
RORg inh: inhibitors of mouse ROR gamma transcriptional activity | P51450 | Drosophila S2 Gal4-RORgamma UAS-luciferase reporter, 20 h | Potency, µM (doses to about 53.6 µM), hits mostly inhibitors | 5.4% of 310,000 active | AID 2551; further: nearly all actives have a fitted effect of over 60% in size
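Read-out: Photinus luciferase luminescence; inhibitors lower reporter signal. Insect Schneider cells with Gal4-ROR gamma fusion under metallothionein promoter, UAS reporter; 700 uM final copper sulfate induction, 20 hr, ambient temperature.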
Gal4-VP16 FLuc: inhibits Gal4-VP16 luciferase reporter, ROR gamma counter-screen; Drosophila S2 Gal4-VP16 UAS-luciferase, luminescence, 20 h; Potency, µM (top dose mostly 53.6 µM), usual class: inhibitors; 3.5% of 310,000 active;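 further: Gal4-VP16 expression switched on by copper sulfate through the metallothionein promoter; nearly all actives have a fitted effect of over 50% in size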
DT40 TDP1 CPT: DT40-hTDP1 cell growth loss with CPT | 12% of 420,000 active | Potency, µM (series often up to 46.2 µM), hits mostly inhibitors | chicken DT40 Tdp1-/-;hTDP1 cells + 20 nM CPT, ATP luminescence, 48 h; further: nearly all actives have a fitted effect of over 55% in size
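Chicken DT40 Tdp1-/- cells stably complemented with human TDP1 were seeded at 400 cells/well in medium containing 20 nM camptothecin, exposed to pin-transferred compounds, and grown at 37 °C for at least 48 hr. Viability was read as ATP luminescence.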
TDP1 block: blocks human tyrosyl-DNA phosphodiesterase 1 | Q9NUW8 | recombinant TDP1, AlphaScreen DNA substrate cleavage | Potency, µM (series often up to 130 µM), actives largely listed as inhibitors | 0.28% of 350,000 active | AID 485290; further: nearly all actives have a fitted effect of over 40% in size
Target sequence (Q9NUW8 whole entry, looked up): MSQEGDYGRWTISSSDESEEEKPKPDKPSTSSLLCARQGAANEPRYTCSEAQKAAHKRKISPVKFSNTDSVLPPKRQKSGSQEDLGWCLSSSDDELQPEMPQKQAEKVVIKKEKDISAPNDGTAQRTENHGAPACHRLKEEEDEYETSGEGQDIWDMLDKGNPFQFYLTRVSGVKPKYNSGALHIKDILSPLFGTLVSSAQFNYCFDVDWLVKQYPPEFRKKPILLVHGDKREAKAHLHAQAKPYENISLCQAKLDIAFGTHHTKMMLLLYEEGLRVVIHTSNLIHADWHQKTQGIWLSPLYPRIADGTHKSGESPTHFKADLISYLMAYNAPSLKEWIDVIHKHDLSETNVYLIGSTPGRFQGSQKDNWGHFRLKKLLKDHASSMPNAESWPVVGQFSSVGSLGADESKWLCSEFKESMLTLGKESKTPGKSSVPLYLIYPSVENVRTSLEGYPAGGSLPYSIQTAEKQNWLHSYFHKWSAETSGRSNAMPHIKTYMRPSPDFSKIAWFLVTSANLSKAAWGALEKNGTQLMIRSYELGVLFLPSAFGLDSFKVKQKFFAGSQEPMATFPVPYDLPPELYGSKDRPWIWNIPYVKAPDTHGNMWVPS
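Here, a 5' biotin and 3' phosphotyrosine-FITC DNA oligonucleotide reports Tdp1 activity: intact substrate bridges AlphaScreen beads, while cleavage leaves a 3' phosphate and drops signal. All incubations at room temperature.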
DT40 TDP1 no CPT: qHTS for Inhibitors of human tyrosyl-DNA phosphodiesterase 1 (TDP1): qHTS in cells in absence of CPT. DT40 Tdp1-/- hTDP1 cells, no CPT, ATP luminescence, 48 h. Potency, µM (titrated, usually from 46.2 µM), most hits filed as inhibitors. 15% of 420,000 active; further: nearly all actives have a fitted effect of over 55% in size
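A cellular qHTS used chicken DT40 cells lacking endogenous Tdp1 but carrying stably transfected human TDP1. Compounds were applied without camptothecin, and cell growth kinetics were judged by ATP-dependent luminescence after ≥48 hr.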
Numbers stand for hits; i = inactive; ? = inconclusive; nt = not tested or not shown. The call rests on the fitted dose curve; in most records, active means well fitted curve in the direction sought with a large enough effect; inconclusive means small, poorly fitted or top-dose-only effect, or another doubt; inactive means no such curve, though single readings can be large; an effect the other way counts as inactive or inconclusive.

SMILES | RORg inh | Gal4-VP16 FLuc | DT40 TDP1 CPT | TDP1 block | DT40 TDP1 no CPT
O=C(CNC(=O)c1ccc(Br)cc1)N/N=C/c1cccnc1 | i | i | i | i | ?
O=C(Cn1c(=O)n(-c2ccc(F)c(Cl)c2)c(=O)c2sc3ccccc3c21)NC1CCCCC1 | nt | nt | i | i | i
O=[N+]([O-])c1ccc(O)c(/C=N/Nc2ccc(Cl)nn2)c1 | 1µM | 1.41µM | 1.16µM | i | 1.16µM
Cc1ccc(-c2noc(CNC(=O)c3ccc(C)c(Cl)c3)n2)cc1 | nt | nt | ? | i | 23µM
Cc1ccc(C(=O)CSC2=NC(N)=C(C#N)C3(CCCCC3)C2C(N)=O)cc1 (stereo not given) | i | ? | ? | i | i
CCOc1ccc(C(=O)NC(Cc2ccccc2)C(=O)OC)cc1 (stereo not given) | i | i | i | i | i
Cc1ccc2occ(CC(=O)N(Cc3ccc(Cl)cc3)Cc3ccco3)c2c1 | nt | nt | ? | i | 23µM
C[C@]12c3[nH]c4cc(-c5ccco5)ccc4c3CCN1C(=O)[C@@H](CC(=O)NCc1cccc(C(F)(F)F)c1)C[C@@H]2C(=O)N1CCCCC1 | nt | nt | ? | i | 25.9µM
COc1ccc(NC(=O)N2CCN(c3ccc([N+](=O)[O-])cc3)CC2)cc1 | i | i | 2.3µM | i | 2.3µM
CCOc1ccc(S(=O)(=O)Nc2cnc3ccccc3c2)cc1 | ? | 6.31µM | 18.4µM | i | 18.4µM
CCCN1C(=O)/C(=C\c2ccncc2)SC1=Nc1ccccc1 | i | i | ? | i | ?
O=C(NNc1cc(C(F)(F)F)ccc1Cl)c1ccc(=O)[nH]c1 | i | i | i | i | i
Cc1ccc(CN(Cc2ccco2)C(=O)c2cccc(C)c2)cc1 | nt | nt | 15µM | i | 16µM
COc1ccc([C@H]2[C@H](c3ccccc3)C(=O)N2Cc2ccccc2)cc1COc1ccc(NC(C)=O)cc1 | nt | nt | nt | i | nt
COc1ccc(N(CC(=O)NCc2cccnc2)S(=O)(=O)c2ccc(C)c([N+](=O)[O-])c2)cc1 | i | i | i | i | ?
COc1ccccc1NC(=O)N1CCC(C(=O)c2ccc(F)cc2)CC1 | i | i | i | i | i
CC1CCCN(C(=O)CSc2nnc3n(C4CCCC4)c(=O)c4ccccc4n23)C1 (stereo not given) | i | i | 23.1µM | i | 16.4µM
CC(=O)c1ccc(NC(=S)Nc2cccc3ccccc23)cc1 | 14µM | ? | ? | i | i
COc1ccccc1-c1nnc(SCc2ccccn2)n1C | i | i | i | i | i
CC(C)N(Cc1ccccc1)C(=O)CN1C(=O)CSc2ccc(S(=O)(=O)N3CCCC3)cc21 | nt | nt | 12µM | i | i
CC1OC(c2ccccc2)OC2COC(c3ccccc3)OC12 (stereo not given) | nt | nt | i | nt | i
COc1ccc(CCNC(=O)c2ccc(S(=O)(=O)N(C)c3ccccc3)cc2)cc1OC | ? | i | ? | i | 23µM
COc1ccc(CNC(=S)NCc2ccc(F)cc2)cc1OC | i | ? | i | i | i
COc1ccc(Nc2cc(C(=O)NCc3ccccc3)c3ccccc3n2)cc1 | nt | nt | ? | i | i
COc1cccc(OC)c1OCCCNC1CCCC1 | i | i | i | i | i
Clc1ccc(SCCOCCN2CCOCC2)cc1 | i | i | i | i | ?
COc1cccc(-c2nnc(NC(=O)CCS(=O)(=O)c3ccc(C)cc3)o2)c1 | nt | nt | ? | i | ?
Cc1cc(=O)n(C(C)C(=O)N2CCCc3ccccc32)c2c1c(C)nn2-c1ccccc1 (stereo not given) | nt | nt | 16µM | i | ?
CC(Sc1nnnn1-c1ccccc1)C(=O)Nc1ccc(N2CCN(C)CC2)cc1 (stereo not given) | i | i | 13µM | i | 10µM
Cc1ccc(S(=O)(=O)N2CCN(C(=O)COC(=O)/C=C/c3ccc([N+](=O)[O-])cc3)CC2)c(C)c1 | nt | nt | i | i | i
